Where “and” joins values, the source holds several entries; their conditions need not be identical. Equal values may be shown once. Results filed as inconclusive are left out. Calls of active or inactive are those of the source. Unless noted, the call rests on the fitted dose curve; in most records, active means well fitted curve in the direction sought with a large enough effect in the repeat runs; inconclusive means weak or mixed curves; inactive means no such curve, though single readings can be large; an effect the other way counts as inactive or inconclusive.
Tests used:
[1] = qHTS assay to identify small molecule antagonists of the glucocorticoid receptor (GR) signaling pathway - cell viability counter screen (AID 720693); further: nearly all actives have a fitted effect of over 55% in size; further: potency means the concentration at half of the fitted maximal effect
[2] = qHTS assay for identifying genotoxic compounds that show differential cytotoxicity against isogenic chicken DT40 cell lines with known DNA damage response pathways - wild type cell line (AID 743012); further: nearly all actives have a fitted effect of over 60% in size; further: potency means the concentration at half of the fitted maximal effect
In short: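 Viability by ATP luminescence (CellTiter-Glo, 30 min RT) after 40 h compound treatment at 37 C/5% CO2, using 300 parental DNA repair-proficient DT40 cells per well.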

[3] = qHTS assay for identifying genotoxic compounds that show differential cytotoxicity against isogenic chicken DT40 cell lines with known DNA damage response pathways - Rad54/Ku70 mutant cell line (AID 743015); further: nearly all actives have a fitted effect of over 60% in size; further: potency means the concentration at half of the fitted maximal effect
[4] = qHTS assay to identify small molecule antagonists of the androgen receptor (AR) signaling pathway - cell viability counter screen (AID 743033; further: nearly all actives have a fitted effect of over 45% in size)
[5] = qHTS assay to identify small molecule antagonists of the androgen receptor (AR) signaling pathway using the MDA cell line - cell viability counter screen (AID 743041; further: nearly all actives have a fitted effect of over 45% in size)
In short: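 Using the breast carcinoma line MDA-kb2 AR-luc, test chemicals were co-incubated with R1881 for 16 h; CellTiter-Fluor reagent, added at 15.5 h, provided a fluorescence measure of live cells.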

[6] = qHTS assay to identify small molecule antagonists of the thyroid receptor (TR) signaling pathway - cell viability counter screen (AID 743064); further: nearly all actives have a fitted effect of over 50% in size; further: potency means the concentration at half of the fitted maximal effect
In short: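 GH3.TRE-Luc rat pituitary cells dosed after 4 hr plating, co-stimulated with T3 at 1 nM final, incubated 23.5 h at 37 C. Viability measured in the same wells by CellTiter-Fluor fluorescence after 30 min further at 37 C.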

[7] = qHTS assay to identify small molecule antagonists of the thyroid receptor (TR) signaling pathway (AID 743065); further: nearly all actives have a fitted effect of over 55% in size; further: potency means the concentration at half of the fitted maximal effect
In short: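 Antagonism measured as loss of luciferase signal in GH3 cells stably carrying a TRE-luciferase reporter, co-treated with compound and T3 (1 nM final) for 23.5 h at 37 C. Viability was read in the same well by CellTiter-Fluor.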

[8] = system: thyroid hormone receptor (rat, GH3 cells); experiment: qHTS assay to identify small molecule agonists of the thyroid receptor (TR) signaling pathway (AID 743066; calls by dose curve)
[9] = target: Estrogen receptor (Homo sapiens) (UniProt P03372); experiment: qHTS assay to identify small molecule antagonists of the estrogen receptor alpha (ER-alpha) signaling pathway (AID 743069; active means well fitted curve in the direction sought with a large enough effect in the signal ratio in the repeat runs, not every such curve was filed as active; the % refers to the signal ratio)
In short: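 Fluorescence intensity from a beta-lactamase FRET substrate served as the read-out. Cells: HEK293 with stably integrated ER-alpha-UAS-bla reporter. Agonist 17beta-estradiol was co-added with compounds; incubation 18 hr at 37C, substrate 2 hr at room temperature.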

[10] = qHTS assay to identify small molecule antagonists of the estrogen receptor alpha (ER-alpha) signaling pathway - cell viability counter screen (AID 743074; calls by dose curve; further: nearly all actives have a fitted effect of over 45% in size)
[11] = target: Estrogen receptor (Homo sapiens) (UniProt P03372); experiment: qHTS assay to identify small molecule agonists of the estrogen receptor alpha (ER-alpha) signaling pathway (AID 743075; calls by dose curve)
[12] = target: Estrogen receptor (Homo sapiens) (UniProt P03372); experiment: qHTS assay to identify small molecule agonists of the estrogen receptor alpha (ER-alpha) signaling pathway using the BG1 cell line (AID 743079); further: nearly all actives have a fitted effect of over 20% in size; further: potency means the concentration at half of the fitted maximal effect
[13] = qHTS assay to identify small molecule antagonists of the estrogen receptor alpha (ER-alpha) signaling pathway using the BG1 cell line (AID 743080; calls by dose curve;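 further: BG1 cells stimulated with 17beta-estradiol alongside compound; nearly all actives have a fitted effect of over 25% in size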; further: potency means the concentration at half of the fitted maximal effect)
In short: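 Readout is ONE-Glo luminescence, taken 30 min at room temperature after reagent addition, preceded by a CellTiter-Fluor viability read; BG1-Luc-4E2 cells had received compound and 17beta-estradiol for 21.5 h at 37 C.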

[14] = qHTS assay to identify small molecule antagonists of the estrogen receptor alpha (ER-alpha) signaling pathway using the BG1 cell line - cell viability counter screen (AID 743081);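 further: compound given together with 17beta-estradiol as the ER stimulus; series mostly up to about 70 µM; nearly all actives have a fitted effect of over 45% in size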
Aromatase (Homo sapiens) = Aromatase (Homo sapiens) (UniProt P11511); experiment: qHTS assay to identify aromatase inhibitors (AID 743083); further: nearly all actives have a fitted effect of over 55% in size; further: potency means the concentration at half of the fitted maximal effect
[15] = qHTS assay to identify aromatase inhibitors - cell viability counter screen (AID 743084);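 further: cells stimulated with testosterone during compound exposure; nearly all actives have a fitted effect of over 55% in size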
[16] = target: Androgen receptor (Homo sapiens) (UniProt P10275); experiment: qHTS assay to identify small molecule agonists of the androgen receptor (AR) signaling pathway using the MDA cell line (AID 743040; further: nearly all actives have a fitted effect of over 20% in size)
In short: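 Stable MMTV-luciferase reporter in MDA-kb2 cells; note the promoter carries GR as well as AR response elements. 16 h compound treatment, 37C, 0% CO2; ONE-Glo luminescence endpoint.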

[17] = target: Androgen receptor (Homo sapiens) (UniProt P10275); experiment: qHTS assay to identify small molecule antagonists of the androgen receptor (AR) signaling pathway using the MDA cell line (AID 743042; further: nearly all actives have a fitted effect of over 55% in size)
In short: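 Antagonist mode: compounds plus R1881 agonist added to MDA-kb2 AR-luc cells, incubated 16 h at 37C. Luciferase reporter luminescence quantified, with multiplexed CellTiter-Fluor readout for cell viability.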

[18] = target: Androgen receptor (Homo sapiens) (UniProt P10275); experiment: qHTS assay to identify small molecule agonists of the androgen receptor (AR) signaling pathway (AID 743036; active means well fitted activation curve with a large enough effect in the signal ratio in the repeat runs, with a control signal flat, not every such curve was filed as active; the % refers to the signal ratio)
In short: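 AR-UAS-bla HEK293 cells, plated 4 h before dosing, were treated with compound for 16 h at 37C. beta-Lactamase reporter read after 2 h with LiveBLAzer B/G FRET substrate at room temperature.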

[19] = qHTS assay for identifying genotoxic compounds that show differential cytotoxicity against isogenic chicken DT40 cell lines with known DNA damage response pathways - Rev3 mutant cell line (AID 743014); further: nearly all actives have a fitted effect of over 55% in size

Measured: Potency

Aromatase (Homo sapiens), sequence (P11511 whole entry, looked up): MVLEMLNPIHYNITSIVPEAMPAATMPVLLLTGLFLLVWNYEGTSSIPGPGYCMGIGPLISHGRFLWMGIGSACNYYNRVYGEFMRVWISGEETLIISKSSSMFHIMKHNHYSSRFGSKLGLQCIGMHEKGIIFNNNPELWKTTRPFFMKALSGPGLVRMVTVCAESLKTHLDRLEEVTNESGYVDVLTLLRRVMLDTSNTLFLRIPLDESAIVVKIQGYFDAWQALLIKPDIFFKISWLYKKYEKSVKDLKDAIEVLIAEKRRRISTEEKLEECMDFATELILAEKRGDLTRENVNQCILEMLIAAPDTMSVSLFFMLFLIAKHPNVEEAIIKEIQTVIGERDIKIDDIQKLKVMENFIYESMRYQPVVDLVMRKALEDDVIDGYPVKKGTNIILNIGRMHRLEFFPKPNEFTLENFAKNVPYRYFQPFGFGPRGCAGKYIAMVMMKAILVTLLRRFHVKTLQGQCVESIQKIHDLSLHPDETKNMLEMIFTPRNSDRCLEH
Androgen receptor (Homo sapiens), sequence (P10275 whole entry, looked up): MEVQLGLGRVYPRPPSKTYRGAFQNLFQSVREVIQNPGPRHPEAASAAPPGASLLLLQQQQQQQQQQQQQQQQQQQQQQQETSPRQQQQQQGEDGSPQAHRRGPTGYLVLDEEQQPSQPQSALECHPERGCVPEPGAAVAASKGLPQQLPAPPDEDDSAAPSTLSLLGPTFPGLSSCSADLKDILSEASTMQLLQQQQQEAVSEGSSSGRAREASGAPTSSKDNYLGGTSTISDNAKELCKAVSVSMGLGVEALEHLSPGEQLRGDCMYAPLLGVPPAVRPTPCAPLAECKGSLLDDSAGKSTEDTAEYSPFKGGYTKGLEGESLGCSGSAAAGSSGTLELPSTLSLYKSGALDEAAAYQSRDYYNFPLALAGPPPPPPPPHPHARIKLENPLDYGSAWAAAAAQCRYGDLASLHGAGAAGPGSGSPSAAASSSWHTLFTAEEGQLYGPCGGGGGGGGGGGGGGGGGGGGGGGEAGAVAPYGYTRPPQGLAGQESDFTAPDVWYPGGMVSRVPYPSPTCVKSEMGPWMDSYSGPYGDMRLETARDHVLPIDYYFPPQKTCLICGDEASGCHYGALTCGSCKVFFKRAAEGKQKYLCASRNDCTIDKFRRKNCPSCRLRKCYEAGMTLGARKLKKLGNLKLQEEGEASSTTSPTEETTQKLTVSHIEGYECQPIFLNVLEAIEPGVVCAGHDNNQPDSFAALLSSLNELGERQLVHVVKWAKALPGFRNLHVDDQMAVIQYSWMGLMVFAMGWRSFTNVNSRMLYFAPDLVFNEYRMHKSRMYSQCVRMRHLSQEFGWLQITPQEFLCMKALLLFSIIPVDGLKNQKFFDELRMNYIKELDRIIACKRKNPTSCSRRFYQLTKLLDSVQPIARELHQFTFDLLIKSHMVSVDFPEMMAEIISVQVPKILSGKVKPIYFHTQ
Estrogen receptor (Homo sapiens), sequence (P03372 whole entry, looked up): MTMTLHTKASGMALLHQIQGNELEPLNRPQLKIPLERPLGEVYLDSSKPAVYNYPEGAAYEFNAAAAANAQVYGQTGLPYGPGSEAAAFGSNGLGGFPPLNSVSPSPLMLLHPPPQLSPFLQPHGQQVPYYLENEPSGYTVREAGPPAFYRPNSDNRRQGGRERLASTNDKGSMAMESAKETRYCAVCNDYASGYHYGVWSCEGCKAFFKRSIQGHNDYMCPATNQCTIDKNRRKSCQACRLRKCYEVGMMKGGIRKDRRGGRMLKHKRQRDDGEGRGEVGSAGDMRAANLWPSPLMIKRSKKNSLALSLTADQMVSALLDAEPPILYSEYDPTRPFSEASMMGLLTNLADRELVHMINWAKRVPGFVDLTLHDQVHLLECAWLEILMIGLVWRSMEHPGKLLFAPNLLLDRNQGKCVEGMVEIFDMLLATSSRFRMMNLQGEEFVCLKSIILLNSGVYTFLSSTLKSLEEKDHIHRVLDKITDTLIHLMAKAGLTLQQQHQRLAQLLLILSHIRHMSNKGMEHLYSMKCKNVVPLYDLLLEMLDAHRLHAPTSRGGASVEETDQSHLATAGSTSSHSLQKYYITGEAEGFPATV

O=CNNC=O
not listed: [16] | [17] | [18] | [19]
inactive: all other assays above

CC1=C2[C@@H]([C@H](C)CC[C@H]2/C=C(\C)C(=O)O)[C@H](O)C1
not listed: [16] | [17] | [18] | [19]
inactive: all other assays above

CCN(CC)c1cccc(O)c1
active: [12] 70 µM
not listed: [9] | [11] | [18] | [19]
inactive: all other assays above

COC(=O)CC(C(C)=O)C(=O)OC (centres undefined)
not listed: [19]
inactive: all other assays above

BrC(Br)C(Br)Br
not listed: [19]
inactive: all other assays above

O=[N+]([O-])c1ccc2ncccc2c1
not listed: [16] | [17] | [18] | [19]
inactive: all other assays above

O=C(O)CO
not listed: [16] | [17] | [18] | [19]
inactive: all other assays above

CC[C@H]1OC(=O)[C@H](C)[C@@H](O[C@H]2C[C@@](C)(OC)[C@@H](O)[C@H](C)O2)[C@H](C)[C@@H](O[C@@H]2O[C@H](C)C[C@H](N(C)C)[C@H]2O)[C@](C)(O)C[C@@H](C)CN(C)[C@H](C)[C@@H](O)[C@]1(C)O
active: [2] 3.76 µM and 2.87 µM | [3] 3.76 µM and 2.56 µM | [6] 29.8 µM and 40.5 µM | [7] 29.8 µM and 36.1 µM
not listed: [16] | [17] | [18] | [19]
inactive: all other assays above

O=C(O)c1cccc(Oc2ccccc2)c1
not listed: [15] | [16] | [17] | [18] | [19]
inactive: all other assays above

CC1=CC[C@@]23C[C@@H]1C(C)(C)[C@@H]2CC[C@H]3C
not listed: [3] | [9] | [11] | [12] | [13] | [16] | [17] | [18]
inactive: all other assays above

CCN(CC)CCNC(=O)c1cc(Cl)c(N)cc1OC
not listed: [16] | [17] | [18] | [19]
inactive: all other assays above

CCCCCCCC(=O)Oc1c(Br)cc(C#N)cc1Br
inactive: [1] | [2] | [19] | [5] | [8] | [11] | [14]
active: [13] 60.9 µM | Aromatase (Homo sapiens) 60.9 µM

NC(=O)CCCCC(N)=O
not listed: [16] | [17] | [18] | [19]
inactive: all other assays above

CC1CCC(C(C)CS)CC1S (centres undefined)
active: [1] 49 µM
not listed: [9] | [11] | [12] | [13] | [19]
inactive: all other assays above

C[C@H](CS)C(=O)N1CCC[C@H]1C(=O)O
not listed: [6] | [9] | [11] | [12] | [13] | [19]
inactive: all other assays above

CC(C)COC(=O)c1ccc(O)cc1
not listed: [3] | [9] | [11] | [12] | [13] | [16] | [17] | [18]
inactive: all other assays above

CC(C)N=C=NC(C)C
not listed: [11] | [12] | [16] | [17] | [18] | [19]
inactive: all other assays above

CC(C)C1CCC(C(=O)N[C@H](Cc2ccccc2)C(=O)O)CC1 (some centres undefined)
not listed: [16] | [17] | [18] | [19]
inactive: all other assays above

CC(C)c1ccc(C(=O)N=C(N)N)cc1S(C)(=O)=O
not listed: [12] | [16] | [17] | [18] | [19]
inactive: all other assays above

Cc1cccc2sc(N)nc12
not listed: [16] | [17] | [18] | [19]
inactive: all other assays above

CCc1ccc(C)cc1
not listed: [6] | [9] | [11] | [12] | [13] | [19]
inactive: all other assays above

CCC(CO)(CO)[N+](=O)[O-]
not listed: [16] | [17] | [18] | [19]
inactive: all other assays above

c1ccc2sc(SSc3nc4ccccc4s3)nc2c1
not listed: [16] | [17] | [18] | [19]
inactive: all other assays above

C=C(C)C(=O)OCCC(F)(F)C(F)(F)C(F)(F)C(F)(F)C(F)(F)C(F)(F)F
not listed: [16] | [17] | [18] | [19]
inactive: all other assays above

CC(C)COC(=O)COc1cc(Cl)c(Cl)cc1Cl
not listed: [16] | [17] | [18] | [19]
inactive: all other assays above

CC1CCCC(=O)C1=O (centres undefined)
not listed: [19]
inactive: all other assays above

CCCCC[C@H](O)/C=C/[C@H]1[C@H](O)CC(=O)[C@@H]1C/C=C\CCCC(=O)O
inactive: [1] | [2] | [3] | [4] | [16] | [5] | [8] | [10] | Aromatase (Homo sapiens) | [15]

CC(=O)NCCO
not listed: [9] | [11] | [12] | [13] | [16] | [17] | [18] | [19]
inactive: all other assays above

CC[C@H]1OC(=O)[C@H](C)[C@@H](O[C@H]2C[C@@](C)(OC)[C@@H](O)[C@H](C)O2)[C@H](C)[C@@H](O[C@@H]2O[C@H](C)C[C@H](N(C)C)[C@H]2O)[C@](C)(O)C[C@@H](C)C(=O)[C@H](C)[C@@H](O)[C@]1(C)O
not listed: [9] | [11] | [12] | [13] | [16] | [17] | [18] | [19]
inactive: all other assays above

CCC(CO)(CO)CO
not listed: [3] | [19]
inactive: all other assays above

CCC1CCC(CCC(=O)O)C1 (centres undefined)
inactive: [1] | [2] | [3] | [4] | [6] | [7] | [8] | [10] | [14] | Aromatase (Homo sapiens) | [15]

CC(C)(C(=O)c1cccnc1)c1cccnc1
not listed: [7] | [8] | [16] | [17] | [18] | [19]
inactive: all other assays above

CNC1CCCN(c2c(F)cc3c(=O)c(C(=O)O)cn(C4CC4)c3c2OC)C1 (centres undefined)
not listed: [2] | [16] | [17] | [18]
inactive: all other assays above

O=C(CCS)OCC(COC(=O)CCS)(COC(=O)CCS)COC(=O)CCS
not listed: [2] | [15] | [16] | [17] | [18]
inactive: all other assays above
